Experimental data published in PubChem BioAssay AID2314 (National Center for Advancing Translational Sciences (NCATS), 2010).
Out of some 300,000 compounds screened, about 37,000 (12%) were called active. Shown is part of a subset that was picked to be rich in actives. Unmarked numbers belong to inactive results. Rule as the data show it: active = max response mostly above about 13% (no sharp cut-off); inactive = mostly below about 14%.

Test: Cycloheximide Counterscreen for Small Molecule Inhibitors of Shiga Toxin; also: read at 38.3 µM for the half of the compounds with a filed dose; 0% is about no effect
Conditions: cell reporter, cycloheximide protein synthesis inhibition counterscreen; stronger effect = higher value

Compound	max response
C/C(=N\NC(=O)c1cccnc1)c1ccc(-n2ccnc2)cc1	-1.63%
Cc1ccc(-c2ccc(=O)n(Cc3ccc(F)cc3Cl)n2)cc1	7.94%
O=C(Cn1cnc2c(cnn2-c2ccc(F)cc2)c1=O)NCCc1ccccc1	-1.32%
C=C(C)C1CC=C(C)/C(=N\NC(=O)CNc2ccccc2OC)C1 (centres undefined)	-1.85%
c1cncc(-c2nnc3n2C2(CCCCC2)Cc2ccccc2-3)c1	-1.12%
CCNC(=S)N1CCN(C(=O)c2ccco2)CC1	-0.408%
O=C(CN1C(=O)c2cccnc2Oc2ccc(Cl)cc21)NCCc1ccccc1	18.6%
CCN(CC(=O)N1CCCC1)S(=O)(=O)c1ccc(F)cc1	-0.599%
CCN(CC)c1ccc2c(Nc3ccccc3)c(C=O)c(=O)oc2c1	17.7% (active)
COc1ccc(NC(=O)Nc2cccc3cccnc23)cc1	55.8% (active)
CC(=O)Oc1ccccc1C(=O)Nc1ncc([N+](=O)[O-])s1	29.9% (active)
CSc1nsc(SCC(=O)Nc2cc(C(=O)O)ccc2C)n1	1.8%
Cc1cccc(NC(=O)c2ccc([N+](=O)[O-])o2)c1	29.4% (active)
COC(=O)CCc1ccccc1S(=O)(=O)N(CCC(=O)OC)Cc1ccccc1	-11%
C/C(=N/NC(=O)c1ccc(Br)o1)c1ccc(C)o1	78.1% (active)
CCn1nnnc1SCC(=O)Nc1ccc(N(C)C)cc1	25.2% (active)
Cc1cccc(N2Cc3ccccc3C2=NC(=O)c2ccc(Cl)nc2)c1	35.1% (active)
O=C(Nc1ccc(Cl)c(Cl)c1)N1CC=C(c2ccccc2)CC1	4.38%
O=C(CN1CCN(c2ccc(F)cc2)CC1)Nc1cccc(C(F)(F)F)c1	11.8%
CCCc1cc(=O)oc2c(C)c(OCC(=O)NCc3ccccn3)ccc12	-0.405%
S=c1[nH]nc(-c2cc(-c3ccsc3)n[nH]2)n1-c1ccccc1	6.52%
Cc1cc(C(=O)OCC(=O)Nc2nnc(C(C)C)s2)c2ccccc2n1	-2.56%
COc1ccc(-c2cc(C(=O)n3cnc4ccccc43)c3ccccc3n2)cc1	16.1%
CCOC(=O)c1c(C)[nH]c(C)c1S(=O)(=O)N(C)CC(=O)Nc1ccccc1C	-6.33%

Compound	max response
CCCCc1ccc(NC(=O)NCc2cccnc2)cc1	16%
COc1ccccc1C(=O)NC(CCSC)C(=O)NNC(=O)c1csc(N2CCOCC2)n1 (centres undefined)	-1.29%
CCOc1ccc(C(=O)NCCCN2CCCC2=O)cc1	16.9% (active)
CC(=O)NC(CC(=O)Nc1cccc(S(=O)(=O)N2CCCC2)c1)c1ccccc1 (centres undefined)	-2.18%
O=C(CC12CC3CC(CC(C3)C1)C2)Nc1ccc2c(c1)COC2=O	-2.75%
COc1ccc(OCCn2ccnc2C)cc1	-3.23%
N/C(=N\OC(=O)Cc1ccccc1[N+](=O)[O-])c1ccc(Br)cc1	11.4%
CCC(=O)Nc1ccc(C(=O)Nc2ccc3c(c2)C(=O)N(CC2CCCO2)C3=O)cc1 (centres undefined)	-2.89%
Cn1c(SCC(=O)N2CCOCC2)nnc1-c1ccc2ncccc2c1	-0.963%
CN(C)S(=O)(=O)c1cccc(NC(=O)COC(=O)C2(c3ccccc3F)CCCC2)c1	-2.67%
COc1ccc(-c2nn(C)c(=O)c3ccccc23)cc1CNC(=O)C1CCCCC1	-2.76%
Cc1ccc2c(C)c(C(=O)N(C)CCC3CCCCO3)oc2c1C (centres undefined)	17.8%
CN(C(=O)CCn1c(=S)oc2ccccc21)C1CCCCC1	3.76%
CC1(C)Cc2ccccc2-c2[nH]c(=S)[nH]c(=O)c21	-1.88%
COC(=O)Cc1ccc(Oc2ncc(C(F)(F)F)cc2Cl)cc1	10.3%
COc1ccc(OCC(=O)NNC(=O)c2cccc(C)c2)cc1	-1.89%
CC(Cc1cccs1)NC(=O)NC1CCCCC1 (centres undefined)	12%
O=C(CCN1C(=O)[C@H]2CC=CC[C@H]2C1=O)NCc1nc(-c2ccccc2)no1	6.47%
COc1ccc(OCC(=O)Nc2cc(C)c(Cl)cc2OC)c([N+](=O)[O-])c1	13.9% (active)
Cc1ccc(Cc2nc(-c3cccc(C)c3)no2)cc1	31.8% (active)
Cc1cc(Br)ccc1NC(=O)c1cnc(N2CCN(c3ccccn3)CC2)c2ccccc12	-4.22%
COCC(C)NC(=O)c1ccc(-n2nc(C(F)(F)F)cc2-c2cccs2)cc1 (centres undefined)	1.01%
Cc1ccc(-c2csc(NC(=O)Cn3[nH]c(=O)c4ccccc4c3=O)n2)cc1	11.5%
COc1ccc(C(C)NC(=O)C23CC4CC(CC(C4)C2)C3)cc1 (centres undefined)	-0.477%

Compound	max response
COc1ccc(NC(C(=O)Nc2cccc(C(C)=O)c2)c2ccccc2)cc1 (centres undefined)	12.5% (active)
Cc1ccc(C)c(C(C)NC(=O)C2CCCO2)c1 (centres undefined)	-2.44%
CCN1C(=O)/C(=c2\s/c(=C3\Sc4ccccc4N3C)c(=O)n2C)N(C)C1=S	22.3% (active)
O=C(Cn1cnc2c(cnn2-c2ccccc2)c1=O)NCc1ccccc1	20.7% (active)
FC(F)(F)c1nnc2sc(-c3ccco3)nn12	-1.25%
COc1ccccc1-n1cnc2cc(NS(=O)(=O)c3ccccc3)ccc21	33.5% (active)
Cc1cc(C(=O)N/N=C/c2ccccn2)c2ccccc2n1	-8.99%
OC(c1ccc(Cl)cc1)C(CN1CCOCC1)c1ccccc1 (centres undefined)	-2.76%
COc1ccccc1CNC(=O)C1CCN(S(=O)(=O)c2ccc3c(c2)OCCO3)CC1	-5.22%
CCOC(=O)C1CCCN(S(=O)(=O)c2ccc3c(c2)C(C)(C)C(=O)N3C)C1 (centres undefined)	-2.15%
COc1cccc(CC2(CO)CCN(Cc3cnc(-c4cccc(C)c4)nc3)CC2)c1	10.3%
CCCCCCCCCCCCC(NC(C)=O)(C(=O)OCC)C(=O)OCC	-2.57%
CN(C)CCCNC(=S)N1CCC(c2nc3ccccc3[nH]2)CC1	-2.52%
O=[N+]([O-])c1ccc2oc(-c3cccc(O)c3)nc2c1	46.9% (active)
CC[n+]1cc(C)ccc1/C=C/c1ccc(N(C)C)cc1	12.8%
Cn1c(Cc2cccc3ccccc23)nnc1SCC(=O)N1CCN(c2cccc(Cl)c2)CC1	-3.1%
CN(C)CCCN=Cc1c(O)n(Cc2ccco2)c(=O)[nH]c1=O	8%
c1ccc(-c2cn3cccnc3n2)cc1	15.7% (active)
N/C(Cc1ccc([N+](=O)[O-])cc1)=N\OC(=O)COc1ccc2ccccc2c1	-3.82%
Cc1ccc(NC(=O)CNCc2ccccn2)cc1S(=O)(=O)N(C)C	19.5%
CCOc1ccc(CC(=O)NC2CCN(Cc3ccccc3)CC2)cc1	4.32%
CCOc1ccc(S(=O)(=O)Nc2ccc(OC)nc2)cc1	-3.62%
O=[N+]([O-])c1ccc(N(CCO)Cc2ccccc2)c([N+](=O)[O-])c1	-2.22%
CC(=O)Oc1ccc(C)cc1N1C(=O)c2ccc(C(=O)O)cc2C1=O	6.31%

Compound	max response
COC(=O)c1ccc(/C=N/NC(=O)C(=O)N2CCCCCC2)cc1	-2.86%
COc1ccc2[nH]c(=O)c(-c3noc(-c4ccc(F)cc4)n3)cc2c1	41% (active)
CC(=O)c1ccc(NC(=O)c2ccc3c(Cl)c4c(nc3c2)CCCC4)cc1	-0.107%
Cc1ccc(-c2nc(CS(=O)(=O)CC(=O)NCc3ccc4c(c3)OCO4)c(C)o2)cc1	-6.73%
CN(C)c1cc(-c2ccc(F)cc2)oc(=O)c1Cl	2.21%
Cc1ccc(S(=O)(=O)N2CCC3(CC2)OCCO3)c(C)c1	-3.35%
Cc1cccc(NS(=O)(=O)c2ccc(C(=O)NCC(C)(C)N3CCOCC3)cc2)c1C	-1.4%
COC(=O)c1cccc(N2C(=O)C3C4C=CC(CC4)C3C2=O)c1 (centres undefined)	-3.45%
COc1ccccc1C(=O)N(Cc1ccc(C)o1)C1CCS(=O)(=O)C1 (centres undefined)	1.49%
Cc1ccc(N2CC(C(=O)Nc3ccc(S(=O)(=O)N4CCCC4)cc3)CC2=O)cc1C (centres undefined)	-2.43%
CCN(CC)CCNC(=O)c1ccc(NS(=O)(=O)c2ccc3c(c2)OCCO3)cc1	2.7%
CCNCc1cc2cc(C)ccc2[nH]c1=O	4.83%
O=C(O)c1ccccc1C(=O)Nc1nc(-c2ccccc2)cs1	-3.4%
CCC(=O)N(Cc1cc2ccccc2[nH]c1=O)c1ccc(OC)cc1	-1.99%
O=C(Nc1ccccc1N1CCCC1)c1ccc2ccccc2c1	18.5%
C=CCSC(CC)(CC)C(N)=O	-2.64%
Cc1ccc(Cl)cc1NC(=O)CN1CCN(S(=O)(=O)N2CCOCC2)CC1	-6.26%
COc1ccc(/C=C(/NC(=O)c2ccco2)C(=O)Nc2ccc(C(C)=O)cc2)cc1	2.87%
CCc1ccc2nc(N(CCCN(C)C)C(=O)c3ccc4c(c3)OCCO4)sc2c1	1.67%
COc1ccccc1N1CCC(N2CCN(CC(C)(C)C)C(CCO)C2)CC1 (centres undefined)	1.35%
COc1ccccc1CNC(=O)c1ccc(SC)cc1OC	8.03%
Cc1ccc(COc2ccc(C(=O)NN)cc2)cc1	15.8%
